From PubChem BioAssay AID624305 (National Center for Advancing Translational Sciences (NCATS), 2012)
Inconclusive results are not listed. Unmarked numbers belong to inactive results. Activity calls are given as the source filed them. Calls come from the whole dose curve; as a rule, active = well fitted activation curve with a large enough effect; inconclusive = small, poorly fitted or top-dose-only effect; inactive = no such curve, though single readings can be large or run the other way.

test: qHTS assay for re-activators of p53 using a Luc reporter: Hit Validation; conditions: p53-responsive luciferase reporter cells, luminescence, H1299 line expressing heat-sensitive Ala138Val p53; series mostly up to 46.1 µM; activation: at the top concentration; note: nearly all actives have a fitted effect of over 75% in size; for activation: 0% is about no effect
Procedure, shortened: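 Hit confirmation with a 1:5 dilution series, at 37 deg C for 24 hrs, in H1299 cells co-expressing temperature-sensitive p53-A138V and p53-responsive luciferase. Nocodazole served as control; luminescence read after 10 min with detection reagent.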
Potency is the fitted concentration of half-maximal effect.

| SMILES | activation | Potency |
| --- | --- | --- |
| O=C(NCCN1CCCCC1)Nc1cccc(C(F)(F)F)c1 | -0.521% | – |
| C=CCNC(=S)N/N=C(\C)c1ccccn1 | – | 6.51 µM (active) |
| CCOC(=O)c1ccc2ncc(C(=O)OCC)c(NCc3ccco3)c2c1 | 1.04% | – |
| Brc1c(CSc2nc3ccccc3s2)nc2ncccn12 | – | 9.2 µM (active) |
| Cc1ccc(C(=O)Nc2ncc3c(n2)CC(c2ccco2)CC3=O)cc1 (stereo not drawn) | 31.8% | – |
| Cc1cc(NC(c2cccnc2)c2ccc3cccnc3c2O)no1 (stereo not drawn) | 128% | – |
| O=C1CCCC(O)=C1N=Nc1c(Cl)cc(Cl)cc1Cl | 26.6% | – |
| COc1ccc2oc(-c3cccc(NC(=O)CSc4ccc(Cl)cc4)c3)nc2c1 | -2.44% [at 9.22 µM] | – |
| COc1ccc(/C(O)=C2/C(=O)C(=O)N(CCN3CCOCC3)C2c2ccccn2)cc1 (stereo not drawn) | 5.21% | – |
| Cc1ccc(-c2cc(-c3ccccc3Cl)[nH]n2)c(O)c1 | – | 14.6 µM (active) |
| Cc1cnc(C(=O)OCC(=O)c2csc(N3CCCCC3)n2)cn1 | 25% | – |
| CC(C)(C)c1nnc(SCC(=O)c2ccccc2)n(N)c1=O | 19.3% | – |
| COc1ccc(-c2nc(-c3ccc(NC(=O)c4ccncc4)cc3)no2)cc1OC | -19.3% | – |
| CC1(C)NC(=O)N(CC(=O)N2CCN(S(=O)(=O)c3ccccc3C(F)(F)F)CC2)C1=O | 16.7% | – |
| O=C(/C=C/c1ccco1)Nc1ccccn1 | – | 2.31 µM (active) |
| Cc1ccc(NC(=O)C2CCCO2)cc1[N+](=O)[O-] (stereo not drawn) | 12% | – |
| N/C(=N\OC(=O)c1cc(Cl)ccc1Cl)c1ccccn1 | – | 0.92 µM (active) |
| CC1Cc2ccccc2N1C(=O)COC(=O)C1(c2ccccc2F)CCCC1 (stereo not drawn) | 80.2% | – |
| Oc1ccc(N=Cc2c(O)ccc3ccccc23)cc1 | 8.85% | – |

| SMILES | activation | Potency |
| --- | --- | --- |
| CSC1=NCCN1C(=O)c1ccc(Br)o1 | -91.1% | – |
| Cc1ccc(OCCCNCCO)c(Br)c1 | 39.1% | – |
| CC(C)c1ccc(OCC(=O)NC(C)c2ccccc2)cc1 (stereo not drawn) | -14.6% | – |
| CCOC(=O)C1=C(C)Nc2ncnn2C1c1c[nH]c2ccccc12 (stereo not drawn) | 31.2% | – |
| c1ccc(-c2cn3nc(-c4ccccc4)cnc3n2)cc1 | – | 0.92 µM (active) |
| O=C(Nc1nnc(-c2cccs2)o1)c1cccc(C(F)(F)F)c1 | -4.17% | – |
| O=C(CNc1ccccc1)N/N=C/c1c[nH]c2ccccc12 | 25.5% | – |
| CS(=O)(=O)N1CCC(C(=O)Nc2cc(Cl)c(Cl)cc2Cl)CC1 | -4.17% | – |
| O=C(NCC1CCCO1)c1ccc(NC(=O)c2cccc([N+](=O)[O-])c2)cc1 (stereo not drawn) | 0% | – |
| COc1ccccc1C(=O)CSc1nccn1C | 31.8% | – |
| Cc1ccc(-c2nnc(SCc3ccccc3F)o2)cc1 | – | 1.3 µM (active) |
| CCOc1cc(S(=O)(=O)NC2CCCCCC2)ccc1F | -12.5% | – |
| CC(/C=C/c1ccccc1)=N/O | 21.9% | – |
| CC(=O)c1c(C)[nH]c(C(=O)OCC(=O)c2ccc(C)s2)c1C | 44.3% | – |
| C#CCn1c(=NC(=O)c2cccs2)sc2cccc(OCC)c21 | -7.81% | – |
| CC12CCC(C(=O)N(CSC(=S)N/N=C\c3ccccc3O)C1=O)C2(C)C (stereo not drawn) | 5.73% | – |
| Cc1ccccc1S(=O)(=O)Nc1nc2ccccc2nc1N1CCc2ccccc2C1 | 29.7% | – |
| Cc1ccc(S(=O)(=O)CNC(=O)c2ccccc2)cc1 | -11.5% | – |
| N=C1C(c2nc3ccccc3s2)=C(O)CN1Cc1ccccc1 | – | 14.6 µM (active) |
